From PubChem BioAssay AID588590 (National Center for Advancing Translational Sciences (NCATS), 2011)
Screen size: about 390,000 compounds; about 4,000 (1%) were called active. Entries that show only a call come without a potency. Roughly 7% stayed inconclusive and do not appear here. Calls follow the shape of the dose curve; as a rule, active = well fitted inhibition curve with a large enough effect; inconclusive = small, poorly fitted or top-dose-only effect, or another doubt; inactive = no such curve, though single readings can be large or run the other way. For the sample, actives were picked, then their nearest neighbours and some compounds at random.

biological target: DNA polymerase iota (Homo sapiens) (UniProt Q9UNA4); assay: qHTS for Inhibitors of Polymerase Iota; settings: Pol iota fluorescent replication assay, 10 min; series mostly up to 115 µM
Method in brief: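 Fluorescent replication assay read twice, at 0 min and 10 min after adding 50 nM (final) substrate. Enzyme (10 nM) and compounds were first incubated 15 min at room temperature; enzyme-free buffer wells were negative controls.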
Potency is read from the fitted curve at half-maximal effect.

Sequence of DNA polymerase iota (Homo sapiens) (Q9UNA4 whole entry, looked up): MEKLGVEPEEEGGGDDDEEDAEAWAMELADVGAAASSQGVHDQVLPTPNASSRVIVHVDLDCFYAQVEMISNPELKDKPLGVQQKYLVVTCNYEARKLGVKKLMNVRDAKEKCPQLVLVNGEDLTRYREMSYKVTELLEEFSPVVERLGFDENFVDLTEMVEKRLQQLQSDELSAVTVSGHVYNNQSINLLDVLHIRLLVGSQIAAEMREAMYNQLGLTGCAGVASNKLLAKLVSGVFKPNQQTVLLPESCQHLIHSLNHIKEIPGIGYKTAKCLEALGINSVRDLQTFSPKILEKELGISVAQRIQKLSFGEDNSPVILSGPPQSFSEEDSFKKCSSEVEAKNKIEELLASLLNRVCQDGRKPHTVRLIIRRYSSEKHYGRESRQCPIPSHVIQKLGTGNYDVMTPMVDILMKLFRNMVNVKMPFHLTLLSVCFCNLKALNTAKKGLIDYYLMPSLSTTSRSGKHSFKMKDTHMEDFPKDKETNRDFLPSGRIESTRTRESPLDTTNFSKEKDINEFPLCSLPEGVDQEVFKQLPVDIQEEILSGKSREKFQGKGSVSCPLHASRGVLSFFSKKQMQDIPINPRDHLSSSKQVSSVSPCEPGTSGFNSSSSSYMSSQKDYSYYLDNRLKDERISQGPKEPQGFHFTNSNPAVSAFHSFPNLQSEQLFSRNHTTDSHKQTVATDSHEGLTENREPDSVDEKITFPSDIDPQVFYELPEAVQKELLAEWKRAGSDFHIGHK

SMILES	Potency
Cc1ccc(-c2nnc(SCC(=O)NCc3ccccc3)nc2-c2ccc(C)cc2)cc1	inactive
COCCNC(=O)Nc1ccc2nc(-c3ccco3)c(-c3ccco3)nc2c1	2.82 µM (active)
O=C(Nc1ccccc1)N(Cc1cccnc1)Cc1ccco1	inactive
Cc1ccc(-c2nn3c(=O)cc(CN4CCN(S(=O)(=O)c5ccc(Cl)cc5)CC4)nc3s2)cc1	inactive
Cc1ccccc1NC(=O)Cn1c(=O)n(Cc2ccco2)c(=O)c2ccc(C(=O)NC3CCCC3)cc21	inactive
COc1cc(C)ccc1OCCSc1nc2ccc(NC(=O)c3ccc(C)cc3)cc2s1	inactive
O=C1O/C(=C\c2ccc(O)cc2)C(O)=C1c1ccc(O)cc1	inactive
CCN1CCN(CCCNC(=O)c2cnn(-c3ccc(C)cc3C)c2C2CCN(C(=O)OC(C)(C)C)CC2)CC1	inactive
Cc1ccc2onc(CC(=O)N3CCN(c4ccc(Cl)cc4)CC3)c2c1	inactive
COc1ccc(CCNC(=O)CCCn2c(=O)c3ccccc3n(Cc3ccc(F)cc3Cl)c2=O)cc1OC	inactive
COc1ccc(NC(=O)C2CCCN(S(=O)(=O)c3cccc4nonc34)C2)cc1Cl (stereo unspecified)	inactive
COC(=O)/C=C\C(=O)Nc1cccc([N+](=O)[O-])c1	inactive
O=C1C2C3C=CC(C4CC34)C2C(=O)N1/N=C/c1ccc(-c2ccccc2[N+](=O)[O-])o1 (stereo unspecified)	inactive
COc1ccc(-c2cc(C(F)(F)F)n3nc(-c4ccccc4)cc3n2)cc1OC	inactive
COc1ccc(C)cc1NC(=O)COCc1cc(-c2cccs2)on1	inactive
Cc1ccc(CCNC(=O)c2ccc3c(c2)N(Cc2cc(C)ccc2C)C(=O)c2ccccc2S3=O)cc1 (stereo unspecified)	inactive
CCc1ccc(OCCCn2c(CCCNC(=O)C3CCCCC3)nc3ccccc32)cc1	inactive
O=C(NCCc1ccccn1)c1cc(-c2ccc(Cl)cc2)nc2ccccc12	inactive
N#Cc1ccsc1NC(=O)CN1CCCCC1	inactive
COc1cc2[nH]c(C)c(CCN3CCN(c4ccccc4)CC3)c2cc1OC	inactive
C/C=C(\C)C(=O)N1CC2(CC(c3cccc(NC(=O)CCCCC)c3)=NO2)C[C@@H]1C(N)=O (stereo partly specified)	inactive
CC(NC(=O)CCc1cn(Cc2ccccc2Cl)c2ccccc12)c1ccccc1 (stereo unspecified)	inactive

SMILES	Potency
Nc1ccc(/C=C/c2ccnc3ccccc23)c([N+](=O)[O-])c1	inactive
CCOc1ccc(NC(=O)c2ccc(NC(=O)COC(=O)c3ccc(NC(=O)CC#N)cc3)cc2)cc1	8.91 µM (active)
COc1ccc(N2C(=O)CC(Nc3ccc(F)cc3)C2=O)c([N+](=O)[O-])c1 (stereo unspecified)	inactive
CN(C)C(CNC(=O)c1cccc(C#N)c1)c1ccco1 (stereo unspecified)	inactive
Cc1cccc(N(C(=O)c2sc(C)nc2C)C(C(=O)NCC2CCCO2)c2ccccc2)c1 (stereo unspecified)	inactive
CCn1cc(C(=O)N2CCN(c3cc(C)ccc3C)CC2)c(=O)c2cc(S(=O)(=O)N(C)C3CCCCC3)ccc21	inactive
CC(C)C1N=C2c3ccccc3N=C(SCC(=O)c3ccc(O)c(O)c3)N2C1=O (stereo unspecified)	1.41 µM (active)
CCOc1ccccc1NC(=O)Cc1cccs1	44.7 µM (active)
Cn1c(=O)nc2n(-c3ccc(Br)cc3)c3cccc(Cl)c3cc-2c1=O	inactive
O=C(COC(=O)/C=C/c1cccc(Cl)c1)NCCc1ccccc1	inactive
CCc1cccc(CC)c1NC(=O)Cn1c(=O)c(-c2cc(C)ccc2NC(C)=O)nc2ccccc21	inactive
CCOc1ccc(NC(=O)COc2ccc(C(=O)N3CCC(C(N)=O)CC3)cc2OC)cc1	inactive
CCOc1ccc(NC(=O)C/C(C)=N/NC(=O)Cc2cccs2)cc1	inactive
C=C1c2c(Cl)ccc(O)c2C(O)=C2C(=O)[C@]3(O)C(O)=C(C(N)=O)C(=O)[C@@H](N(C)C)[C@@H]3[C@@H](O)C12 (stereo partly specified)	2.51 µM (active)
O=C(O)C(c1ccccc1)N1C(=O)/C(=C\c2ccc(-c3cccc(Cl)c3)o2)SC1=S (stereo unspecified)	31.6 µM (active)
O=C(CSc1nc(=O)n2ccccc2n1)Nc1ccc2c(c1)OCCO2	inactive
COC(=O)c1ccc(Cn2c(SCC(=O)N(C)c3ccccc3)nc3ccccc32)cc1	inactive
CCc1ccccc1NC(=O)Cn1c(=O)n(-c2cccc(C)c2)c(=O)c2c1c1cc(OC)ccc1n2C	inactive
OCCNc1ncnc2oc(-c3ccco3)c(-c3ccco3)c12	12.6 µM (active)
CN(c1ccccc1)S(=O)(=O)c1ccc(Cl)c(C(=O)OCC(=O)N2CCOCC2)c1	inactive
Nc1ncnc2nnsc12	inactive
Cc1c(NC(=O)C(C)(C)C)cccc1-c1nc2ccccc2s1	inactive

SMILES	Potency
S=c1[nH]nc(-c2ccco2)n1/N=C/c1ccc(Br)s1	inactive
Cc1cc(/C=C2/SC(=O)N(CC(=O)OC(C)C)C2=O)c(C)n1C	inactive
O=C(CCCOc1ccccc1)NCc1ccco1	inactive
CCc1cccc(NC(=O)CN(C)S(=O)(=O)c2ccc3[nH]c4c(c3c2)CCCC4)c1	inactive
O=C(O)c1ccc2c(=O)n3c(nc2c1)/C(=C/c1ccc(Cl)c([N+](=O)[O-])c1)CC3	inactive
CCCCC(=O)OC1=CN(Cc2ccccc2)S(=O)(=O)c2ccccc21	inactive
CCc1nnc(SCc2c(F)cccc2Cl)c2cc3sccc3n12	inactive
Cc1ccc(N2NC(=O)/C(=C/C=C/c3ccco3)C2=O)cc1C	20 µM (active)
CSc1nc(-c2ccccc2Cl)nc2c1Cc1c(CO)cnc(C)c1O2	inactive
Cc1ccc2nc(/C(C#N)=C/c3ccc(-c4ccc(C(=O)OC(C)C)cc4)o3)[nH]c2c1	inactive
Cc1ccc(NC(=O)c2cc(-c3ccc(C)o3)nc3ccccc23)nc1	20 µM (active)
CN(C)C(CNC(=O)CCCOc1ccccc1)c1ccco1 (stereo unspecified)	inactive
CON(C)S(=O)(=O)c1ccc2c(c1)NC(=O)C1CCCN21 (stereo unspecified)	22.4 µM (active)
Cc1ccccc1-n1c(=O)c2ccccc2n(Cc2ccc(F)cc2)c1=O	inactive
Cc1ccc(NC(=O)CSc2nc3c(c(=O)[nH]2)CN(Cc2ccc4c(c2)OCO4)CC3)cc1C	inactive
O=C(Nc1ccc(F)cc1F)c1ccc2c(=O)n3c(nc2c1)CCCCC3	inactive
O=C(COc1ccc(Cl)cc1)N1CCN(S(=O)(=O)c2ccc(Cl)cc2)CC1	inactive
COc1ccccc1NC(=O)CN1C(=O)c2ccccc2Sc2ccc(C(=O)N3CCCC3)cc21	79.4 µM (active)
CCc1ccc2ncc3c(-c4ccc(C)cc4)nn(CC(=O)NCc4ccccc4)c3c2c1	inactive
Cc1nc(C)c(C(=O)N(c2ccc(C)c(C)c2)C(C(=O)NCc2ccco2)c2ccccc2)s1 (stereo unspecified)	79.4 µM (active)
CCOc1ccc(OCC)c(NC(=O)CN(c2ccc(C)cc2)S(=O)(=O)c2c(C)n[nH]c2C)c1	inactive
CCOc1cccc2c1N[C@@H](c1ccc(C(=O)O)cc1)[C@H]1CC=C[C@@H]21	5.62 µM (active)
